DT40 TDP1 CPT = qHTS for Inhibitors of human tyrosyl-DNA phosphodiesterase 1 (TDP1): qHTS in cells in presence of CPT | chicken DT40 Tdp1-/-;hTDP1 cells + 20 nM CPT, ATP luminescence, 48 h | Potency, µM (top dose mostly 46.2 µM), inactives show top-dose activity change, negative = growth inhibition, usual class: inhibitors | 12% of 420,000 active | AID 686979, 2013; further: nearly all actives have a fitted effect of over 55% in size
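Chicken DT40 Tdp1-/- cells complemented with human TDP1, 400 cells/well, exposed to compounds plus 20 nM camptothecin for at least 48 h at 37 C; viability read as ATP content by CellTiter-Glo luminescence.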
TDP1 block = qHTS Assay for Inhibitors of Tyrosyl-DNA Phosphodiesterase (TDP1) | recombinant TDP1, AlphaScreen DNA substrate cleavage | Potency, µM (series often up to 130 µM), for the others: at the top dose activity change, negative = inhibition, actives largely listed as inhibitors | Tyrosyl-DNA phosphodiesterase 1 (Homo sapiens), Q9NUW8 | AID 485290, 2010 | 0.28% of 350,000 active; further: nearly all actives have a fitted effect of over 40% in size
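E. coli-derived human Tdp1, 1 nM final. Cpd preinc 15 min RT; substrate 15 nM final, 5 min RT; AS bead mix 10 ug/ml final, 10 min RT. Signal loss = tyrosine-FITC cleavage. No-enzyme wells = max signal.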
PLK1 PBD inh = qHTS for Inhibitors of PLK1-PDB (polo-like kinase 1 - polo-box domain): Primary Screen; Serine/threonine-protein kinase PLK1 (Homo sapiens), P53350; Plk1 PBD binding of FITC phosphopeptide, fluorescence polarization; Potency, µM, without a hit: max response, negative = inhibition, actives largely listed as inhibitors; 2.8% of 360,000 active; further: series mostly up to about 57 µM; nearly all actives have a fitted effect of over 65% in size
GCN5L2 inh = qHTS Assay for Inhibitors of GCN5L2. Potency, µM (doses to about 58.9 µM), inactives show top-dose activity change, negative = inhibition, usual class: inhibitors. Histone acetyltransferase KAT2A (Homo sapiens), Q92830. GCN5L2 HAT assay, ThioGlo1 CoA-SH fluorescence. AID 504327, 2011. 0.21% of 390,000 active
Target sequence (Q92830 whole entry, looked up): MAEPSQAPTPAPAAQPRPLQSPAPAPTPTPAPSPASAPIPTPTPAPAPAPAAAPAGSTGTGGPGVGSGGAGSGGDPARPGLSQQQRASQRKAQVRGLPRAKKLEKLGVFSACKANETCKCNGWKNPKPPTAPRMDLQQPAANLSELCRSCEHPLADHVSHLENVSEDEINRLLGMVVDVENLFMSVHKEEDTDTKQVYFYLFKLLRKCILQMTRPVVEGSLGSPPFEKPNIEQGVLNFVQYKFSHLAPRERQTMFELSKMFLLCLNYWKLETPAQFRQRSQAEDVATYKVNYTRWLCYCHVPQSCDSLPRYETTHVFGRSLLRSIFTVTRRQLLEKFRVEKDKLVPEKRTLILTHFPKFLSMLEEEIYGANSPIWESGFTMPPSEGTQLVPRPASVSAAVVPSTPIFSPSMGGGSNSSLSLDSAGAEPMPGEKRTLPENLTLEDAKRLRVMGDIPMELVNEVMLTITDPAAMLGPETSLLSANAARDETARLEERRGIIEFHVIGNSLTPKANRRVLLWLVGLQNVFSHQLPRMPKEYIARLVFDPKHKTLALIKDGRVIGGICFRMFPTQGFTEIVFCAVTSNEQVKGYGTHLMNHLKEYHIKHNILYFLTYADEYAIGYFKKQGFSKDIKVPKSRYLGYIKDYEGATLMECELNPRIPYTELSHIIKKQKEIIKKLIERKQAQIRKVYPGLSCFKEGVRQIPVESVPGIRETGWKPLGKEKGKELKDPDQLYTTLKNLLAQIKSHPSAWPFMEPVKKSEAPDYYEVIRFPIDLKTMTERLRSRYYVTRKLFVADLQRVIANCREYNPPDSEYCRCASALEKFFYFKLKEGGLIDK
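Preincubate 20nM GCN5L2 with compound 15 min, RT → add 50uM ThioGlo1 + 75uM H3(1-25) + 70uM acetyl-CoA → read fluorescence 0 and 20 min. Primary qHTS; fluorescent artifacts likely.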
DT40 TDP1 no CPT = qHTS for Inhibitors of human tyrosyl-DNA phosphodiesterase 1 (TDP1): qHTS in cells in absence of CPT; Potency, µM (series often up to 46.2 µM), without a hit: at the top dose activity change, negative = growth inhibition, hits mostly inhibitors; AID 686978, 2013; 15% of 420,000 active; DT40 Tdp1-/- hTDP1 cells, no CPT, ATP luminescence, 48 h; further: nearly all actives have a fitted effect of over 55% in size
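Luminescent ATP content (CellTiter-Glo) served as the growth readout. Knockout chicken DT40 cells expressing human TDP1 were exposed to compounds without camptothecin for a minimum 48 hr at 37 °C.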
VDR inhibitor = Inhibitors of the vitamin D receptor (VDR): qHTS | Vitamin D3 receptor (Homo sapiens), P11473 | VDR-SRC2-3 peptide fluorescence polarization, 2 h | Potency, µM, for inactives: max response, negative = inhibition, hits mostly inhibitors | 0.93% of 400,000 active | AID 504847, 2011
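FP read-out; VDR + SRC2-3 coactivator peptide; 23 nl compound by pintool; 2 h RT incubation; reagents held at 4 deg C, protected from light.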
* marks the source's active call; other numbers are inactive results; u = inconclusive; x = not tested or not shown; [ ] = remark or other dose. An excerpt weighted towards active compounds, which were near 18% of everything screened. The call rests on the fitted dose curve; in most records, active means well fitted curve in the direction sought with a large enough effect; inconclusive means small, poorly fitted or top-dose-only effect, or another doubt; inactive means no such curve, though single readings can be large; an effect the other way counts as inactive or inconclusive. On the % scale 0 is the no-effect control and ±100 the full control effect; potency means the concentration at half of the fitted maximal effect.

SMILES | DT40 TDP1 CPT | TDP1 block | PLK1 PBD inh | GCN5L2 inh | DT40 TDP1 no CPT | VDR inhibitor
COc1ccc(CN(C)C[C@H]2Oc3c(NC(=O)Nc4ccccc4)cccc3C(=O)N([C@H](C)CO)C[C@@H]2C)cc1 | 16.4µM* | 3.9% | -6.9% | -6.9% | 29.1µM* | -14.3%
Oc1ccc(C[C@H]2CN([C@@H](Cc3ccccc3)CN3CCC[C@@H]3CN3C(=S)NC[C@@H]3Cc3ccccc3)C(=S)N2CC2CCCCC2)cc1 | u | x | 4.7% | x | 25.9µM* | x
CCc1ccccc1Oc1nc2cc(-c3cccc(OC)c3)sc2c(=O)n1C | u | x | -5.4% | x | -54.8% | x
CC1CCN(S(=O)(=O)c2ccc3nc(NCc4ccc(F)cc4)ccc3c2)CC1 | 13µM* | -2.6% | x | -24.0% | 13µM* | 8.3%
CCCCOC(=O)c1ccc(NC(=O)COC(=O)CSc2nc(C)cc(C)n2)cc1 | 15.4% | 5.5% | -0.3% | -4.7% | -7.4% | -4.9%
c1ccc(-c2nn3c(-c4ccco4)nnc3s2)nc1 | u | -12.3% | -7.2% | -3.3% | u | 8.2%
CC(C)c1ccccc1NC(=S)NC(C)c1ccccc1 (centres undefined) | u | 0.0% | -12.5% | -2.2% | 16.4µM* | -1.2%
Cc1nc(-c2cccc(S(=O)(=O)N3CCC(C(=O)NCc4ccccc4)CC3)c2)no1 | u | -0.5% | x | 1.0% | u | -4.7%
C/C(=N\NC(=S)Nc1c(C)cccc1C)c1ccc(O)cc1 | 16.4µM* | 8.4% | -9.4% | -5.6% | u | -18.7%
COc1cc([N+](=O)[O-])cc(/C=N/NC(=O)c2ccc(C)nc2)c1O | 5.17µM* | -6.9% | 2.0% | -12.7% | 2.91µM* | 1.2%
O=[N+]([O-])c1cc(S(=O)(=O)Nc2ccccc2)ccc1Nc1ccccc1 | u | x | 2.2% | x | 14.6µM* | -17.1%
COc1cc(=O)n2c(c1C(=O)NCc1ccsc1)CCN(Cc1nc3ccccc3[nH]1)CC2 | -9.7% | x | x | x | -0.4% | x
C(=NOCCc1ccccc1)c1ccccn1 | -10.3% | x | -0.4% | x | -24.7% | -1.1%
Cc1ccc(C)c(Cn2c3ccccc3c3cnn(CC(=O)NCC(C)c4ccccc4)c(=O)c32)c1 (centres undefined) | 13µM* | 0.0% | x | -0.5% | 23.1µM* | 6.4%
COc1cc(/C=C/C(=O)OCC(=O)N2CCC(Cc3ccccc3)CC2)ccc1O | u | 2.8% | -9.3% | -4.7% | 14.6µM* | -7.1%
CCc1ccc(S(=O)(=O)c2nnn3c2nc(NCc2cccs2)c2sccc23)cc1 | u | 5.1% | x | -9.0% | u | 3.7%
O=C(NCc1ccc2c(c1)OCO2)C1CCCN1C(=O)Nc1ccc(Cl)cc1 (centres undefined) | -1.2% | -0.8% | -0.9% | -21.5% | -13.2% | -17.4%
COc1ccc(/C=N/N2CCOCC2)cc1Cn1cc([N+](=O)[O-])cn1 | 6.1% | 2.8% | -0.6% | -7.2% | -3.3% | 3.7%
O=C(NC1CCN(Cc2ccccc2)CC1)c1ccccc1OCc1ccccc1Cl | 16.4µM* | 9.0% | 4.2% | -9.5% | u | -3.8%
CC(C(=O)O)N1CCCCC1 (centres undefined) | -0.8% | -0.6% | -27.9% | -17.3% | 2.2% | -4.3%
C[C@H](CO)N1C[C@H](C)[C@H](CN(C)Cc2ccc(-c3ccccc3)cc2)Oc2ccc(NS(=O)(=O)c3ccccc3)cc2CC1=O | 16.4µM* | 3.6% | -9.9% | -14.5% | 18.4µM* | -10.5%
COc1cc(S(=O)(=O)n2cnc3ccccc32)ccc1Br | 2.5% | x | -11.1% | -24.5% | -8.5% | -7.4%
Cc1ccc(S(=O)(=O)N2CCN(C(=O)CCC(=O)NCc3ccc(F)cc3)CC2)cc1 | -18.6% | 3.4% | -7.5% | 0.9% | -14.8% | -4.7%
O=C(Nc1ccc2nc3n(c(=O)c2c1)CCCCC3)c1cc([N+](=O)[O-])ccc1F | 6.51µM* | 1.8% | -2.8% | -24.9% | 2.59µM* | -14.8%
Cc1ccc(CNc2ccc3cc(S(=O)(=O)N4CCCCC4)ccc3n2)cc1 | 10.3µM* | 5.3% | x | -5.0% | 10.3µM* | 13.0%
SMILES | DT40 TDP1 CPT | TDP1 block | PLK1 PBD inh | GCN5L2 inh | DT40 TDP1 no CPT | VDR inhibitor
Cc1ccc(NC(=O)c2cn(-c3ccccc3)nc2-c2ccccc2)cc1 | u | 5.7% | x | -3.2% | u | 20.8%
Cc1ccc(C=NNc2nc3c([nH]2)c(=O)n(C)c(=O)n3C)cc1 | u | x | -3.7% | x | u | 5.3%
CC(C)c1ccc(NC(=O)c2snc3ccc(Cl)cc23)cc1 | -93.8% | 5.7% | -15.5% | 2.7% | -86.9% | -22.0%
C=CCOc1ccc(C2c3c(oc4ccccc4c3=O)C(=O)N2CCCN2CCOCC2)cc1 (centres undefined) | -24.3% | 5.8% | u | -4.8% | -23.8% | 10.4%
CCOc1ccc(NC(=S)NS(=O)(=O)c2cc(Br)ccc2OCC)cc1 | -1.4% | x | 11.9µM* | x | u | u
COc1cc(C2c3cc4c(cc3OC(Nc3ccc(C(=O)O)cc3)C2C)OCO4)cc(OC)c1OC (centres undefined) | 1.3µM* | x | -4.5% | x | 1.16µM* | 3.1%
CCN(/C(N)=N/c1nc(C)cc(C)n1)c1ccccc1 | -30.5% | x | 26.7µM* | 1.7% | 16.4µM* | u
COc1ccc2c(c1)[C@H]1[C@H](CO2)[C@H](c2ccccc2)[C@]2(C)C(=O)Nc3ccc(Cl)cc3C(=O)N12 | 18.4µM* | x | -0.7% | x | u | -10.1%
COc1ccc(CCNC(=O)c2ccc(Cn3c(=O)c4ccccc4n(Cc4ccc(F)cc4Cl)c3=O)cc2)cc1OC | -12.6% | 0.9% | x | -1.4% | -23.4% | -5.8%
Cc1ccc2cc3cc(C(=O)N(CC(=O)NC4CCCC4)c4cccc(C)c4C)sc3nc2c1 | 23.1µM* | -2.9% | 2.4% | -12.5% | 18.4µM* | 8.2%
COc1cccc(Cn2ncc3c4sc(SC)cc4n(C)c3c2=O)c1 | x | 0.3% | x | x | x | x
Cc1cc(C)cc(NC(=S)N(CCN(C)C)Cc2cccs2)c1 | 10.1% | 4.9% | 1.1% | 1.9% | -23.3% | 1.9%
COc1cc(S(=O)(=O)N2CCOCC2)ccc1NC(=O)CN1c2cccc3cccc(c23)S1(=O)=O | 17.6% | 0.0% | -10.1% | -6.2% | -9.5% | -13.2%
FC(F)Sc1ccc(NC(=S)NCC2CCCCC2)cc1 | u | 2.6% | -4.3% | -7.1% | u | 4.5%
c1ccc(N2CCN(c3ncnc4c3oc3ccccc34)CC2)cc1 | u | 7.6% | 3.2% | -2.0% | u | -2.1%

From PubChem BioAssay
